# PubChem BioAssay (NCI)
# Compounds without any hit were thinned out: in the full panel of roughly 79,000, 15% have a hit. A number with no mark means an inactive call. The source made the active and inactive calls. Cut-off read from the data, not from the text of the source: active = growth inhibition above about 70%; inactive = the rest.
# Key:
# [1] = NCI Yeast Anticancer Drug Screen. Data for the rad52 strain (AID 147);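 note: 0% = growth of vehicle-treated control cultures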; settings: S. cerevisiae rad52 mutant growth inhibition, hits give high values
# Outline: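 Genetically altered yeast (DNA damage repair defect) treated with compound; inhibition calculated relative to vehicle.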
# [2] = NCI Yeast Anticancer Drug Screen. Data for the wt1 strain (AID 149);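 note: 0% = growth of vehicle-treated wt1 cultures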; settings: S. cerevisiae wt1 strain (SPY 50644) growth inhibition, hits give high values
# Outline: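 Growth inhibition read against vehicle controls after compound exposure of the wt1 yeast strain.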
# [3] = NCI Yeast Anticancer Drug Screen. Data for the rad50EPP+ strain (AID 151);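 note: 0% = growth of vehicle-treated control cultures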; settings: S. cerevisiae rad50 mutant strain, hits give high values
# Outline: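 Strain rad50EPP+; compound exposure; % growth inhibition vs vehicle.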
# [4] = NCI Yeast Anticancer Drug Screen. Data for the mgt1 strain (AID 153); settings: S. cerevisiae mgt1 mutant growth inhibition, hits give high values
# Outline: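 Read-out: yeast growth inhibition vs vehicle control. Strain mgt1, drawn from a panel altered in DNA damage repair or cell cycle control.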
# [5] = NCI Yeast Anticancer Drug Screen. Data for the rad50 strain (AID 155);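 note: 0% = growth of vehicle-only cultures of the same strain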; settings: S. cerevisiae rad50 strain growth inhibition, hits give high values
# Outline: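 Readout: growth inhibition relative to vehicle-treated cultures. Compound exposure was carried out in a genetically defined yeast strain deficient in DNA damage repair.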
# [6] = NCI Yeast Anticancer Drug Screen. Data for the mec2-1 strain (AID 157); settings: S. cerevisiae mec2-1 strain, hits give high values
# Outline: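 Cells of the genetically defined mec2-1 yeast strain are incubated with test compound. Inhibition of growth is calculated against vehicle-treated controls.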
# [7] = NCI Yeast Anticancer Drug Screen. Data for the rad14 strain (AID 159);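 note: 0% = growth of vehicle-treated control cultures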; settings: S. cerevisiae rad14 strain growth inhibition, hits give high values
# Outline: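 Growth inhibition vs vehicle controls; genetically altered yeast strain (DNA damage repair defect) treated with test compounds.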
# [8] = NCI Yeast Anticancer Drug Screen. Data for the sgs1 mgt1 strain (AID 161);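 note: 0% = growth of cultures given vehicle only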; settings: S. cerevisiae sgs1 mgt1 strain, hits give high values
# Outline: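 Genetically altered yeast, compound exposure, growth inhibition relative to vehicle.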
# [9] = NCI Yeast Anticancer Drug Screen. Data for the CLN2oe strain (AID 163);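 note: 0% = growth of vehicle-only control cultures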; settings: S. cerevisiae CLN2oe strain, hits give high values
# Outline: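 Strain altered in cell-cycle control, incubated with compound; growth compared to solvent-treated controls.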
# [10] = NCI Yeast Anticancer Drug Screen. Data for the cln2 rad14 strain (AID 165);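 note: 0% = growth equal to vehicle treated cultures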; settings: S. cerevisiae cln2 rad14 strain, hits give high values
# Outline: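 The screen exposed genetically defined yeast (cln2 rad14) to test compounds and scored growth inhibition relative to vehicle-treated controls.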
# [11] = NCI Yeast Anticancer Drug Screen. Data for the bub3 strain (AID 167); settings: S. cerevisiae bub3 mutant strain, hits give high values
# Outline: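 Readout: yeast growth inhibition, expressed relative to vehicle-only wells. The test organism is a mutant strain from a panel with lesions in DNA repair or checkpoint genes.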
# [12] = NCI Yeast Anticancer Drug Screen. Data for the wt2 strain (AID 169);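 note: 0% = growth of vehicle-treated yeast cultures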; settings: S. cerevisiae wt2 strain growth inhibition, hits give high values
# Outline: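 Steps: yeast strain treated with compound; growth recorded; inhibition calculated relative to cultures given vehicle alone.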
# [13] = NCI Yeast Anticancer Drug Screen. Data for the mlh1 strain (AID 171);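 note: 0% = growth of vehicle-treated control cultures of the same strain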; settings: S. cerevisiae mlh1 strain growth inhibition, hits give high values
# Outline: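 Yeast screen: mutant strain plus compound, growth scored against vehicle control wells.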
# [14] = NCI Yeast Anticancer Drug Screen. Data for the sgs1 strain (AID 173);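 note: 0% = growth of vehicle-only control cultures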; settings: S. cerevisiae sgs1 mutant, hits give high values
# Outline: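 Inhibition of yeast growth served as the measure. The mutant strain was treated with each compound, and growth was normalised to cultures receiving vehicle alone.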
# [15] = NCI Yeast Anticancer Drug Screen. Data for the mlh1 rad18 strain (AID 175); settings: S. cerevisiae mlh1 rad18 strain growth inhibition, hits give high values
# Outline: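 Compound-treated yeast growth, normalised to vehicle controls. Strain bears defined DNA repair mutations.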
# [16] = NCI Yeast Anticancer Drug Screen. Data for the rad18 strain (AID 177); settings: S. cerevisiae rad18 mutant growth inhibition, hits give high values
# Outline: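 Inhibition values reflect reduced yeast growth compared with vehicle-treated controls, using a strain engineered with a DNA damage repair defect.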
# [17] = at 5.0 µM (retest, dose inferred, filed as 0.5)
# [18] = at 50.0 µM (retest, dose inferred, filed as 5.0)
structure (smiles),measurement,setting,value
O=C1C=C(N2CCN(c3ccccn3)CC2)C(=O)c2c(O)ccc(O)c21,growth inhibition,[1]; at 1.2 µM,3%
same,growth inhibition,[1]; at 3.7 µM,8%
same,growth inhibition,[1]; at 11.0 µM,19%
same,growth inhibition,[1]; at 33.0 µM,33%
same,growth inhibition,[1]; at 100.0 µM,45%
same,growth inhibition,[2]; at 1.2 µM,10%
same,growth inhibition,[2]; at 3.7 µM,13%
same,growth inhibition,[2]; at 11.0 µM,15%
same,growth inhibition,[2]; at 33.0 µM,21%
same,growth inhibition,[2]; at 100.0 µM,26%
same,growth inhibition,[3]; at 1.2 µM,-4%
same,growth inhibition,[3]; at 3.7 µM,-3%
same,growth inhibition,[3]; at 11.0 µM,4%
same,growth inhibition,[3]; at 33.0 µM,17%
same,growth inhibition,[3]; at 100.0 µM,26%
same,growth inhibition,[4]; at 1.2 µM,5%
same,growth inhibition,[4]; at 3.7 µM,8%
same,growth inhibition,[4]; at 11.0 µM,14%
same,growth inhibition,[4]; at 33.0 µM,20%
same,growth inhibition,[4]; at 100.0 µM,47%
same,growth inhibition,[5]; at 1.2 µM,-3%
same,growth inhibition,[5]; at 3.7 µM,-8%
same,growth inhibition,[5]; [17],28%
same,growth inhibition,[5]; at 11.0 µM,0%
same,growth inhibition,[5]; at 33.0 µM,37%
same,growth inhibition,[5]; [18],94% (active)
same,growth inhibition,[5]; at 50.0 µM,84.5% (active)
same,growth inhibition,[5]; at 100.0 µM,55%
same,growth inhibition,[6]; at 1.2 µM,7%
same,growth inhibition,[6]; at 3.7 µM,8%
same,growth inhibition,[6]; [17],-17%
same,growth inhibition,[6]; at 11.0 µM,10%
same,growth inhibition,[6]; at 33.0 µM,19%
same,growth inhibition,[6]; [18],84% (active)
same,growth inhibition,[6]; at 50.0 µM,65.2%
same,growth inhibition,[6]; at 100.0 µM,27%
same,growth inhibition,[7]; at 1.2 µM,9%
same,growth inhibition,[7]; at 3.7 µM,14%
same,growth inhibition,[7]; at 11.0 µM,29%
same,growth inhibition,[7]; at 33.0 µM,69%
same,growth inhibition,[7]; at 100.0 µM,87% (active)
same,growth inhibition,[8]; [17],8%
same,growth inhibition,[8]; [18],91% (active)
same,growth inhibition,[8]; at 50.0 µM,82.7% (active)
same,growth inhibition,[9]; at 1.2 µM,11%
same,growth inhibition,[9]; at 3.7 µM,7%
same,growth inhibition,[9]; at 11.0 µM,13%
same,growth inhibition,[9]; at 33.0 µM,21%
same,growth inhibition,[9]; at 100.0 µM,21%
same,growth inhibition,[10]; [17],-6%
same,growth inhibition,[10]; [18],15%
same,growth inhibition,[10]; at 50.0 µM,25.9%
same,growth inhibition,[11]; at 1.2 µM,4%
same,growth inhibition,[11]; at 3.7 µM,3%
same,growth inhibition,[11]; [17],5%
same,growth inhibition,[11]; at 11.0 µM,10%
same,growth inhibition,[11]; at 33.0 µM,23%
same,growth inhibition,[11]; [18],71% (active)
same,growth inhibition,[11]; at 50.0 µM,88.8% (active)
same,growth inhibition,[11]; at 100.0 µM,34%
same,growth inhibition,[12]; at 1.2 µM,4%
same,growth inhibition,[12]; at 3.7 µM,9%
same,growth inhibition,[12]; at 11.0 µM,15%
same,growth inhibition,[12]; at 33.0 µM,32%
same,growth inhibition,[12]; at 100.0 µM,52%
same,growth inhibition,[13]; at 1.2 µM,7%
same,growth inhibition,[13]; at 3.7 µM,12%
same,growth inhibition,[13]; at 11.0 µM,21%
same,growth inhibition,[13]; at 33.0 µM,42%
same,growth inhibition,[13]; at 100.0 µM,75% (active)
same,growth inhibition,[14]; at 1.2 µM,8%
same,growth inhibition,[14]; at 3.7 µM,11%
same,growth inhibition,[14]; at 11.0 µM,22%
same,growth inhibition,[14]; at 33.0 µM,63%
same,growth inhibition,[14]; at 100.0 µM,82% (active)
same,growth inhibition,[15]; [17],10%
same,growth inhibition,[15]; [18],94% (active)
same,growth inhibition,[15]; at 50.0 µM,72.5% (active)
same,growth inhibition,[16]; at 1.2 µM,1%
same,growth inhibition,[16]; at 3.7 µM,4%
same,growth inhibition,[16]; at 11.0 µM,17%
same,growth inhibition,[16]; at 33.0 µM,46%
same,growth inhibition,[16]; at 100.0 µM,68%
CC(C)(C)C1=CC(=CC=C2C=CN(CCCCCCCCCCCO)C=C2)C=C(C(C)(C)C)C1=O,growth inhibition,[1]; at 1.2 µM,-1%
same,growth inhibition,[1]; at 3.7 µM,95% (active)
same,growth inhibition,[1]; at 11.0 µM,99% (active)
same,growth inhibition,[1]; at 33.0 µM,98% (active)
same,growth inhibition,[1]; at 100.0 µM,98% (active)
same,growth inhibition,[2]; at 1.2 µM,-6%
same,growth inhibition,[2]; at 3.7 µM,46%
same,growth inhibition,[2]; at 11.0 µM,99% (active)
same,growth inhibition,[2]; at 33.0 µM,99% (active)
same,growth inhibition,[2]; at 100.0 µM,99% (active)
same,growth inhibition,[3]; at 1.2 µM,-3%
same,growth inhibition,[3]; at 3.7 µM,-3%
same,growth inhibition,[3]; at 11.0 µM,-2%
same,growth inhibition,[3]; at 33.0 µM,82% (active)
same,growth inhibition,[3]; at 100.0 µM,95% (active)
same,growth inhibition,[4]; at 1.2 µM,-4%
same,growth inhibition,[4]; at 3.7 µM,-4%
same,growth inhibition,[4]; at 11.0 µM,99% (active)
same,growth inhibition,[4]; at 33.0 µM,100% (active)
same,growth inhibition,[4]; at 100.0 µM,99% (active)
same,growth inhibition,[5]; at 1.2 µM,-3%
same,growth inhibition,[5]; at 3.7 µM,48%
same,growth inhibition,[5]; [17],86% (active)
same,growth inhibition,[5]; at 11.0 µM,99% (active)
same,growth inhibition,[5]; at 33.0 µM,98% (active)
same,growth inhibition,[5]; [18],95% (active)
same,growth inhibition,[5]; at 50.0 µM,99.2% (active)
same,growth inhibition,[5]; at 100.0 µM,98% (active)
same,growth inhibition,[6]; at 1.2 µM,-3%
same,growth inhibition,[6]; at 3.7 µM,99% (active)
same,growth inhibition,[6]; [17],99% (active)
same,growth inhibition,[6]; at 11.0 µM,99% (active)
same,growth inhibition,[6]; at 33.0 µM,99% (active)
same,growth inhibition,[6]; [18],99% (active)
same,growth inhibition,[6]; at 50.0 µM,98.7% (active)
same,growth inhibition,[6]; at 100.0 µM,98% (active)
same,growth inhibition,[7]; at 1.2 µM,-4%
same,growth inhibition,[7]; at 3.7 µM,23%
same,growth inhibition,[7]; at 11.0 µM,99% (active)
same,growth inhibition,[7]; at 33.0 µM,99% (active)
same,growth inhibition,[7]; at 100.0 µM,98% (active)
same,growth inhibition,[8]; [17],99% (active)
same,growth inhibition,[8]; [18],89% (active)
same,growth inhibition,[8]; at 50.0 µM,99.3% (active)
same,growth inhibition,[9]; at 1.2 µM,-8%
same,growth inhibition,[9]; at 3.7 µM,10%
same,growth inhibition,[9]; at 11.0 µM,99% (active)
same,growth inhibition,[9]; at 33.0 µM,98% (active)
same,growth inhibition,[9]; at 100.0 µM,97% (active)
same,growth inhibition,[10]; [17],99% (active)
same,growth inhibition,[10]; [18],99% (active)
same,growth inhibition,[10]; at 50.0 µM,99.2% (active)
same,growth inhibition,[11]; at 1.2 µM,-2%
same,growth inhibition,[11]; at 3.7 µM,57%
same,growth inhibition,[11]; [17],94% (active)
same,growth inhibition,[11]; at 11.0 µM,98% (active)
same,growth inhibition,[11]; at 33.0 µM,98% (active)
same,growth inhibition,[11]; [18],99% (active)
same,growth inhibition,[11]; at 50.0 µM,99% (active)
same,growth inhibition,[11]; at 100.0 µM,96% (active)
same,growth inhibition,[12]; at 1.2 µM,-4%
same,growth inhibition,[12]; at 3.7 µM,4%
same,growth inhibition,[12]; at 11.0 µM,99% (active)
same,growth inhibition,[12]; at 33.0 µM,99% (active)
same,growth inhibition,[12]; at 100.0 µM,98% (active)
same,growth inhibition,[13]; at 1.2 µM,-3%
same,growth inhibition,[13]; at 3.7 µM,0%
same,growth inhibition,[13]; at 11.0 µM,99% (active)
same,growth inhibition,[13]; at 33.0 µM,99% (active)
same,growth inhibition,[13]; at 100.0 µM,98% (active)
same,growth inhibition,[14]; at 1.2 µM,-3%
same,growth inhibition,[14]; at 3.7 µM,84% (active)
same,growth inhibition,[14]; at 11.0 µM,99% (active)
same,growth inhibition,[14]; at 33.0 µM,99% (active)
same,growth inhibition,[14]; at 100.0 µM,98% (active)
same,growth inhibition,[15]; [17],98% (active)
same,growth inhibition,[15]; [18],99% (active)
same,growth inhibition,[15]; at 50.0 µM,99.5% (active)
same,growth inhibition,[16]; at 1.2 µM,-4%
same,growth inhibition,[16]; at 3.7 µM,68%
same,growth inhibition,[16]; at 11.0 µM,99% (active)
same,growth inhibition,[16]; at 33.0 µM,98% (active)
same,growth inhibition,[16]; at 100.0 µM,97% (active)
